# Laboratory results taken from PubChem BioAssay AID2315 (National Center for Advancing Translational Sciences (NCATS), 2010).
# Out of some 290,000 compounds screened, about 27,000 (9.3%) were called active. This is one part of a sample in which actives are shown more often than they occur. No stated cut-off is given here; in the data, active means inhibition mostly above about 28% (no sharp cut-off); inactive means mostly below about 43%.
# Assay: A qHTS for Small Molecule Inhibitors of Shiga Toxin; further: 0% is about no effect
# Conditions: Vero cells, Shiga toxin protein synthesis inhibition reporter; at 38.7 µM, hits give high values
row,Compound,inhibition
1,CC(C)NS(=O)(=O)c1ccc(NC(=O)c2cccnc2)cc1,-10.5% (inactive)
2,CN1CCN(CC(=O)Nc2sc3c(c2C#N)CCC(C(C)(C)C)C3)CC1 (stereo not given),-10.4% (inactive)
3,O=C(Nc1ccc(S(=O)(=O)N2CCCCC2)cc1)c1cnccn1,-1.88% (inactive)
4,O=C(O)C1CC=CCC1C(=O)NCCc1ccccc1 (stereo not given),5.17% (inactive)
5,Cc1ccc(NS(=O)(=O)c2ccc3c(c2)n(C)c(=O)c(=O)n3C)c(C)c1,-7.48% (inactive)
6,Cc1cc(Cl)c2oc(C(=O)N(C)C(C)c3ccccn3)c(C)c2c1 (stereo not given),50.1% (active)
7,Cc1[nH]c(C)c(S(=O)(=O)N2CCN(c3cccc(C(F)(F)F)c3)CC2)c1C(=O)N1CCCC1,-8.08% (inactive)
8,COC(=O)c1ccc(OC(=O)c2cnccn2)cc1,-3.05% (inactive)
9,COc1ccc2c(c1OC)C(=O)OC2Nc1nc(-c2ccccc2)cs1 (stereo not given),36.9% (active)
10,N#Cc1nc(COc2ccc(-c3ccccc3)cc2)oc1NCc1cccnc1,56.8% (inactive)
11,Cc1ccc(-n2ncc(C(=O)NC3CC3)c2C2CCN(C(=O)OC(C)(C)C)CC2)c(C)c1,16.2% (inactive)
12,O=C1C2C3C=CC(C4CC34)C2C(=O)N1/N=C/c1ccc(-c2ccccc2[N+](=O)[O-])o1 (stereo not given),61.9% (inactive)
13,CCCCc1nc2cc(C(=O)NCCc3cnn(C)c3)ccc2o1,36.3% (active)
14,CSc1nc2ccc(NC(=O)c3c(F)cccc3F)cc2s1,90.3% (active)
15,CC1(C(=O)O)CCC(C(=O)Nc2ccc(Cl)c(Cl)c2)C1(C)C (stereo not given),-2.66% (inactive)
16,COc1ccccc1OCc1ccc(C(=O)N2CCN(C)CC2)o1,10.1% (inactive)
17,COc1ccc(Br)cc1C(=O)Nc1cccc(C)c1C,26.5% (inactive)
18,O=c1[nH]c(/C=C\c2cccc(C(F)(F)F)c2)nc(O)c1[N+](=O)[O-],-8.88% (inactive)
19,Cn1nccc1C(=O)NC1CCCc2c1cnn2-c1ccccc1F (stereo not given),-4.18% (inactive)
20,CC(C)[C@H](NC(=O)N1CCn2c1nc1ccccc12)C(=O)NCc1ccc2c(c1)OCO2,10.7% (inactive)
21,COC(=O)Cc1cnc(NC(=O)CSc2nc(C(C)C)cc(=O)[nH]2)s1,-7.11% (inactive)
22,Cc1nn(C(=O)c2ccoc2C)c(N)c1-c1ccccc1,131% (active)
23,CC(=O)C1C(c2ccc(Cl)cc2)NC(=O)NC1(O)C(F)(F)F (stereo not given),-1.27% (inactive)
24,CC(=O)OCCN(CCCn1c(-c2ccncc2)nc2ccccc21)c1nc(-c2ccc(C)cc2)cs1,-1.86% (inactive)

row,Compound,inhibition
1,COc1ccc(NC(=O)CNC(=O)Cc2ccccc2)cc1OC,3.87% (inactive)
2,Cc1ccccc1NC(=O)NCc1ccco1,18.7% (inactive)
3,Cc1ccc(S(=O)(=O)Nc2ccc3ncccc3c2)cc1,-8.08% (inactive)
4,COC(=O)c1ccc(NC(=O)CSc2nc(N)c(NC(=O)c3ccc(Br)o3)c(=O)[nH]2)cc1,-12.8% (inactive)
5,COc1ccc(/C=N/S(=O)(=O)c2ccccc2)cc1OC,-10.1% (inactive)
6,Cc1cc(C)nc(SCc2cn3c(C)cc(C)nc3n2)n1,2.5% (inactive)
7,CCC(CC)c1nnc(NC(=O)/C=C/c2ccco2)s1,20% (inactive)
8,O=C(Nc1ccc(Br)cc1F)C1CC(=O)N(C2CCCCC2)C1 (stereo not given),0.452% (inactive)
9,Cc1cc(=O)[nH]c(SCc2cccc(F)c2)n1,-4.74% (inactive)
10,COCC1CCN(C(=O)c2ccc3oc(Cc4ccccc4)nc3c2)C1 (stereo not given),42.2% (active)
11,O=C(Nc1cccc(Br)c1)c1ccc2snnc2c1,64% (active)
12,O=C(CN1CCN(c2ccccn2)CC1)Nc1ccc(Br)cc1,-9.75% (inactive)
13,CC(C)c1ccc(S(=O)(=O)N2CCC3(CC2)OCCO3)cc1,-8.25% (inactive)
14,COc1cc(/C=N/O)ccc1OCc1ccc([N+](=O)[O-])cc1,82.1% (active)
15,COC(=O)c1ccc(NC(=O)CSc2nncc3ccc(OC)c(OC)c23)cc1,-11.5% (inactive)
16,O=C(NC(=O)N1CCOCC1)c1ccccc1,6.72% (inactive)
17,COc1ccc(Cc2nc3ccc(C(=O)NCC4CCOCC4)cc3o2)cc1OC,37.2% (inactive)
18,O=C(NCCC1=CCCCC1)c1ccc(Cl)c([N+](=O)[O-])c1,78.7% (active)
19,O=C(CCS(=O)(=O)c1ccccc1)NC1CCCC1,55.4% (active)
20,Cc1ccc(-c2noc(CSc3nnc(-c4ccncc4)n3-c3ccc(F)cc3)n2)cc1,-6.83% (inactive)
21,O=C(COC(=O)c1cccc(Br)c1)Nc1cccc2c1C(=O)c1ccccc1C2=O,31.4% (active)
22,O=C(Nc1ccc2nccnc2c1)c1ccco1,98.5% (active)
23,CC(Nc1nc(C(F)(F)F)nc2ccccc12)c1cccs1 (stereo not given),29.3% (inactive)
24,O=C(Nc1ccc([N+](=O)[O-])cc1)C1(c2ccccc2)CCOCC1,-4.2% (inactive)

row,Compound,inhibition
1,CN(Cc1cccnc1)C(=O)c1cc(COc2ccc3ncccc3c2)on1,21.5% (inactive)
2,O=C(c1cccc(N2CCCC2=O)c1)N1CCOCC1,20.2% (inactive)
3,CCC(C(=O)OC)n1cnc2scc(-c3ccc(C)cc3)c2c1=O (stereo not given),-4.36% (inactive)
4,OCCNCCCCOc1ccccc1F,-2.38% (inactive)
5,O=C(NCCNc1ccccc1[N+](=O)[O-])c1ccccc1F,61.5% (active)
6,CC1CCCCN1CCCNc1ccc(C(CC(N)=O)NC(=O)c2ccccc2)cc1[N+](=O)[O-] (stereo not given),-3.52% (inactive)
7,CN(C)CCCN(C(=O)COc1ccccc1)c1nc2c(Cl)cccc2s1,-6.79% (inactive)
8,COC(=O)c1cc(Cl)c(NC(=O)c2ccco2)cc1OC,29.6% (inactive)
9,CC(C)=C1SC(N2CCN(c3ccc(C)c(Cl)c3)CC2)=NC1=O,7.4% (inactive)
10,O=C(N/N=C/c1cc(Cl)cc([N+](=O)[O-])c1O)C(O)(c1ccccc1)c1ccccc1,-2.27% (inactive)
11,COc1ccc(C2Nc3ccccc3C(=O)N2c2ccc(Cl)cc2)cc1Cn1cc([N+](=O)[O-])cn1 (stereo not given),115% (active)
12,COC(=O)c1ccc(C(=O)NC2CC(C)(C)Cc3c2cnn3-c2ccc(F)cc2)nc1 (stereo not given),19.8% (inactive)
13,CCc1ccc(-c2nc(SCC(=O)NC3CCCC3)n[nH]2)cc1,22.7% (active)
14,COC(=O)c1ccc(CSc2nc3cc(Cl)ccc3o2)cc1,-12.3% (inactive)
15,O=C1Nc2ccccc2/C1=C/c1ccnc2ccccc12,19.4% (inactive)
16,O=C(c1ccc(Cl)cc1)c1cnc(Nc2ccccc2)s1,25.6% (inactive)
17,Cc1cccc(NC(=O)C2CCN(C(=O)NC3CCCCC3)CC2)c1,-14.2% (inactive)
18,CCOC(=O)C(C)n1cnc2c(nnn2-c2cccc(OC)c2)c1=O (stereo not given),41% (active)
19,Cc1cccc2nc(CNc3ccc(F)cc3)cn12,66.5% (active)
20,COc1ccc(NC(=O)C(C)N2c3cccc4cccc(c34)S2(=O)=O)c(OC)c1 (stereo not given),-11.7% (inactive)
21,CC(=O)c1ccc(N2CCN(C(=O)CCc3ccccc3)CC2)cc1,14.3% (inactive)
22,COc1cccc(N(CC(=O)N2CCc3ccccc3C2)S(C)(=O)=O)c1,-19.6% (inactive)
23,CC(C)[C@H](NC(=O)N1c2ccccc2NC(=O)[C@@H]1C(C)C)C(=O)N[C@H](C(=O)O)c1ccccc1,3.44% (inactive)
24,COc1ccccc1N1CCN(c2ccc([N+](=O)[O-])nc2)CC1,34.5% (inactive)

row,Compound,inhibition
1,CC(=O)Nc1cccc(/C(C)=N/NC(=O)c2ccccc2Cl)c1,22% (inactive)
2,Cc1ccc2c(c1)N(CC(=O)N1CCC(C)CC1)C(=O)c1cccnc1O2,9.85% (inactive)
3,O=C(Cc1cccc2ccccc12)NCCC1=CCCCC1,-13.5% (inactive)
4,COc1ccc(C(=O)Nc2ccccc2C(=O)NCc2ccco2)cc1,55.1% (active)
5,O=C(N/N=C/c1cccc(Br)c1)c1ccc(N2CCCC2=O)cc1,18.7% (inactive)
6,C/C(=N\NC(=S)Nc1ccc(C)cc1)c1cc2ccccc2o1,30.5% (inactive)
7,Cc1nc(NC(=O)C2CCCCC2)sc1C,61.6% (active)
8,COC(=O)CSc1ncnc2c1cnn2-c1ccc(C)cc1C,-5.7% (inactive)
9,COc1ccc2cc(C(=O)C3CCCN(C(=O)c4sc(C)nc4C)C3)ccc2c1 (stereo not given),15.6% (inactive)
10,c1ccc(-c2cc(-c3nnc4sc(-c5ccccn5)nn34)[nH]n2)cc1,11.6% (inactive)
11,COc1ccc(CC(=O)Nc2c(C(N)=O)oc3ccccc23)cc1,9.35% (inactive)
12,C[C@@H](NC(=O)[C@@H]1Cc2ccccc2CN1)C(=O)NC1CCCC1,-1.81% (inactive)
13,C/C(=C\C(=O)c1cccnc1)Nc1ccc(C)c(C)c1,43.6% (inactive)
14,N#Cc1c(-c2ccccc2)cc(-c2ccccc2)nc1SCC(=O)O,-7.81% (inactive)
15,O=C(Nc1nnc(-c2ccc(F)cc2)s1)c1c(F)cccc1Cl,3.43% (inactive)
16,CC1(C)Oc2ccc3ccc(=O)oc3c2/C(=N/O)C1=O,-11.1% (inactive)
17,Cc1ccc(S/C(=N\S(=O)(=O)c2ccc(Cl)cc2)c2ccccc2)cc1,11.1% (inactive)
18,COc1ccc(C(=O)NCCn2nc(C)cc2C)cc1OC1CCN(C(C)=O)CC1,-11.5% (inactive)
19,CCOC(=O)C1CCN(S(=O)(=O)c2ccc3c(c2)N(C)C(=O)CC(=O)N3C)CC1,-0.654% (inactive)
20,COc1ccc(C(=O)CC(=O)c2ccc(C)cc2)c(O)c1,5.12% (inactive)
21,O=C(N/N=C/c1ccc(O)cc1)/C(=C/c1ccc([N+](=O)[O-])cc1)NC(=O)c1ccccc1,3.28% (inactive)
22,O=C(c1cc(COc2ccc(F)c(F)c2)on1)N1CCOCC1,90.7% (active)
23,CCOC(=O)C1=C(c2ccccc2)NC(=O)NC1c1cc(OCC)c(O)c([N+](=O)[O-])c1 (stereo not given),-6.05% (inactive)
